Laboratory results taken from PubChem BioAssay (Tox21).
Results filed as inconclusive are left out. Activity calls are given as the source filed them. The call rests on the fitted dose curve; in most records, active means well fitted curve in the direction sought with a large enough effect in the repeat runs; inconclusive means weak or mixed curves; inactive means no such curve, though single readings can be large; an effect the other way counts as inactive or inconclusive.

Legend:
[1] = Human pregnane X receptor (PXR) small molecule agonists, qHTS cell viability counter screen (AID 1346977); further: nearly all actives have a fitted effect of over 50% in size; further: potency means the concentration at half of the fitted maximal effect
Method in brief: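 PXR-Luc HepG2, 2,000 cells/well, 5% charcoal-stripped FBS; 5hr settle; cpd 24hr, 37C/5% CO2; CellTiter-Fluor at 23hr, read 1hr later (fluorescence).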

[2] = Caspase-3/7 induction in HepG2 cells by small molecules, qHTS assay (AID 1346978); further: nearly all actives have a fitted effect of over 15% in size
Method in brief: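 Caspase-3/7 induction was measured by Caspase-Glo 3/7 luminescence (30 min, room temperature) after a 17 hr compound exposure of wild-type HepG2 cells seeded at 2,000 per well and pre-incubated 5 hr.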

[3] = Caspase-3/7 induction in CHO-K1 cells by small molecules, qHTS assay (AID 1346980); further: nearly all actives have a fitted effect of over 15% in size
Method in brief: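 Luminescent Caspase-Glo 3/7 read (30min, room temperature) quantified apoptosis induction. Cells were wild-type CHO-K1, treated with compound for 17hr at 37 C and 5% CO2.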

[4] = Caspase-3/7 induction in HepG2 cells by small molecules, qHTS cell viability counter screen (AID 1346981); further: nearly all actives have a fitted effect of over 30% in size; further: potency means the concentration at half of the fitted maximal effect; on activity change, negative = cytotoxicity: series mostly up to about 92 µM
Method in brief: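 Steps: seed 2,000 HepG2 cells per well; incubate 5 hr at 37 C; pin-add compounds in DMSO; incubate 16 hr; add CellTiter-Fluor; after 1 hr at 37 C and 5% CO2, read fluorescence.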

[5] = molecular target: Nuclear receptor subfamily 1 group I member 2 (Rattus norvegicus) (UniProt Q9R1A7); assay: Rat pregnane X receptor (rPXR) activation by small molecules, qHTS assay (AID 1346983); conditions: rPXR luciferase reporter cells, One-Glo luminescence, 24 h; hits give high values; further: nearly all actives have a fitted effect of over 20% in size
Sequence of Nuclear receptor subfamily 1 group I member 2 (Rattus norvegicus) (Q9R1A7 whole entry, looked up): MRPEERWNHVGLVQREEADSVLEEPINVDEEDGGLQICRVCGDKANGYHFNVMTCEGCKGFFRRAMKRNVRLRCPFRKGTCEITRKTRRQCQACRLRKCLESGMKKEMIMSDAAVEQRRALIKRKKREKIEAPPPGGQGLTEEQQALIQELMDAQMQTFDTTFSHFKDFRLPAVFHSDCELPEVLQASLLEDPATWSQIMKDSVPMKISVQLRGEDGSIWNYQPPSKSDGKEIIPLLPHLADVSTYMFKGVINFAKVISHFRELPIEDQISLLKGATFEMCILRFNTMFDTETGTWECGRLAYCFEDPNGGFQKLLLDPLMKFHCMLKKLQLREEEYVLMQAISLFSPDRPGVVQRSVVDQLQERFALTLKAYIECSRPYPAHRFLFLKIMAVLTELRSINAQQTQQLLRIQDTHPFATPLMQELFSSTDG
Method in brief: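 Luminescent readout (One-Glo luciferase, 30 min room temperature) followed 24 hr compound treatment at 37 C of rPXR cells plated 2,000 per well and preincubated 5hr; qHTS format with compounds delivered in DMSO.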

[6] = molecular target: Cytochrome P450 2D6 (Homo sapiens) (UniProt P10635); assay: Cytochrome P450 Family 2 Subfamily D Member 6 (CYP2D6) small molecule antagonists: luciferase reporter qHTS assay (AID 1671196); further: nearly all actives have a fitted effect of over 50% in size; further: potency means the concentration at half of the fitted maximal effect; on activity change, negative = inhibition: series mostly up to about 120 µM
Sequence of Cytochrome P450 2D6 (Homo sapiens) (P10635 whole entry, looked up): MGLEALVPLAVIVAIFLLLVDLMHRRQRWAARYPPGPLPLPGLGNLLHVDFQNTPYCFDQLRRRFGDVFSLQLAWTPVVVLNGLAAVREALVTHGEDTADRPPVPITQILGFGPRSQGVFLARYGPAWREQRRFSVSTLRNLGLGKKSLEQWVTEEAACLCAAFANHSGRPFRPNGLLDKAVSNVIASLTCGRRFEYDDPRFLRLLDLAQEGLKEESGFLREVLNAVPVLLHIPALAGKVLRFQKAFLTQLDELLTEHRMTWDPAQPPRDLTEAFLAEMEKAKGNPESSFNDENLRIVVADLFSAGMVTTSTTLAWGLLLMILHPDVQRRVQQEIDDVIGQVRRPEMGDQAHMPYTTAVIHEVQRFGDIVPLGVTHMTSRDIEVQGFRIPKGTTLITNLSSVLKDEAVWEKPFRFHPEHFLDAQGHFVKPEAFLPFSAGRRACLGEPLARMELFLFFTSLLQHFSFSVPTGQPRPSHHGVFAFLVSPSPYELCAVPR
Method in brief: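 P450-Glo format: CYP2D6 converts a proluciferin substrate to luciferin in an NADPH-driven reaction lasting 1 h at room temperature. Light output, proportional to CYP2D6 activity, reflects interference by test chemicals.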

[7] = molecular target: Cytochrome P450 2C19 (Homo sapiens) (UniProt P33261); assay: Cytochrome P450 Family 2 Subfamily C Member 19 (CYP2C19) small molecule antagonists: luciferase reporter qHTS assay (AID 1671197); further: nearly all actives have a fitted effect of over 65% in size; further: potency means the concentration at half of the fitted maximal effect; on activity change, negative = inhibition: series mostly up to about 120 µM
Sequence of Cytochrome P450 2C19 (Homo sapiens) (P33261 whole entry, looked up): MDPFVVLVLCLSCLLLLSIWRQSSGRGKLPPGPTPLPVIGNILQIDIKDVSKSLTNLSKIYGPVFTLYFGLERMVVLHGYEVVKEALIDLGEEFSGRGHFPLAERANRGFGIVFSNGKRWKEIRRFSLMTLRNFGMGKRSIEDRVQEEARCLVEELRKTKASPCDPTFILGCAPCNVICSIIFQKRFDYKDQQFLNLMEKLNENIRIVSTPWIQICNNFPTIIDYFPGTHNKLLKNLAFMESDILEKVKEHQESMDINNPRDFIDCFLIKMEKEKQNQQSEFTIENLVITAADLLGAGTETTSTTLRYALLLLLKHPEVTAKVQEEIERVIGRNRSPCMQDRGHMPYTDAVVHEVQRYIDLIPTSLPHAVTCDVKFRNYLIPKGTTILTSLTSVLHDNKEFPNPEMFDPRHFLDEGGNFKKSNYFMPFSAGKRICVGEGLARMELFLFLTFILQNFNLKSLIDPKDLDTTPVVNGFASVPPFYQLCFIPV
Method in brief: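 Enzyme-substrate mix with proluciferin substrate (P450-Glo CYP2C19 system) preincubated with compounds 10 min at room temperature; NADPH regeneration solution added, 37C for 1 h; detection reagent stops reaction, luminescence read after 20 min. Ketoconazole positive control.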

[8] = molecular target: Cytochrome P450 2C9 (Homo sapiens) (UniProt P11712); assay: Cytochrome P450 Family 2 Subfamily C Member 9 (CYP2C9) small molecule antagonists: luciferase reporter qHTS assay (AID 1671198); further: nearly all actives have a fitted effect of over 50% in size; further: potency means the concentration at half of the fitted maximal effect; on activity change, negative = inhibition: series mostly up to about 120 µM
Sequence of Cytochrome P450 2C9 (Homo sapiens) (P11712 whole entry, looked up): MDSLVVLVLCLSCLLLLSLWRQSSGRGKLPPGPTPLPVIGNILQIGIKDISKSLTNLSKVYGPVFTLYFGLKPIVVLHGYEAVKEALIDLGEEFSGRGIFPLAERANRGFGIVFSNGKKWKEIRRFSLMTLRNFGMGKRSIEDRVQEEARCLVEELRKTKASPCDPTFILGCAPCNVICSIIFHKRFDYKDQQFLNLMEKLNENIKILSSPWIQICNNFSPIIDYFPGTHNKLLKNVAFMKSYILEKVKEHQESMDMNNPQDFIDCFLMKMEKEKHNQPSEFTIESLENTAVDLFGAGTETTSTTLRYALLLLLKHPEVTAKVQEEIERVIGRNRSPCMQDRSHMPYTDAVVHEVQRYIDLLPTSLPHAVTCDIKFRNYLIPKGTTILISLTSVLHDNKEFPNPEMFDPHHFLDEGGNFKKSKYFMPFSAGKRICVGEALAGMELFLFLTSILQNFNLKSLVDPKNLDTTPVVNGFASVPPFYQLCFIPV
Method in brief: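 Enzyme-substrate mix preincubated with compound 10 min at room temperature; reaction started with NADPH regeneration solution, 1 h 37C. Luminescent luciferin product read after 20 min detection reagent.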

[9] = molecular target: Cytochrome P450 1A2 (Homo sapiens) (UniProt P05177); assay: Cytochrome P450 Family 1 Subfamily A Member 2 (CYP1A2) small molecule antagonists: luciferase reporter qHTS assay (AID 1671199); further: nearly all actives have a fitted effect of over 50% in size; further: potency means the concentration at half of the fitted maximal effect; on activity change, negative = inhibition: series mostly up to about 120 µM
Sequence of Cytochrome P450 1A2 (Homo sapiens) (P05177 whole entry, looked up): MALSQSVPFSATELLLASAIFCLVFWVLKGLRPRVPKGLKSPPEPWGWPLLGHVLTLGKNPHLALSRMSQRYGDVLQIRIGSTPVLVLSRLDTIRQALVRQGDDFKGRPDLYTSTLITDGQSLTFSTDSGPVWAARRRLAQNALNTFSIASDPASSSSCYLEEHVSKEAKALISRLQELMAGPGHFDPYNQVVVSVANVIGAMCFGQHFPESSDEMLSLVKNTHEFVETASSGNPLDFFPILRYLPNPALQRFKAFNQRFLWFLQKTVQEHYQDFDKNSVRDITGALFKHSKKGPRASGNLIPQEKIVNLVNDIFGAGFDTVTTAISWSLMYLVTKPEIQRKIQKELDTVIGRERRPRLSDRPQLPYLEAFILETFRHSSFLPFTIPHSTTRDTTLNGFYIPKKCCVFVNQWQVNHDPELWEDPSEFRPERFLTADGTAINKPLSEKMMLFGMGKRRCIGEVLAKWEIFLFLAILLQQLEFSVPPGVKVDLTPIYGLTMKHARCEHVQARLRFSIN
Method in brief: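 Inhibition of CYP1A2 conversion of proluciferin to luciferin, detected by luminescence. Reaction run 1 h at room temperature with NADPH regeneration after brief compound preincubation.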

[10] = molecular target: Voltage-gated inwardly rectifying potassium channel KCNH2 (Homo sapiens) (UniProt Q12809); assay: Human Ether-a-go-go-Related Gene (hERG) channel small molecule antagonists: fluorescence cell-based qHTS assay (AID 1671200)
Sequence of Voltage-gated inwardly rectifying potassium channel KCNH2 (Homo sapiens) (Q12809 whole entry, looked up): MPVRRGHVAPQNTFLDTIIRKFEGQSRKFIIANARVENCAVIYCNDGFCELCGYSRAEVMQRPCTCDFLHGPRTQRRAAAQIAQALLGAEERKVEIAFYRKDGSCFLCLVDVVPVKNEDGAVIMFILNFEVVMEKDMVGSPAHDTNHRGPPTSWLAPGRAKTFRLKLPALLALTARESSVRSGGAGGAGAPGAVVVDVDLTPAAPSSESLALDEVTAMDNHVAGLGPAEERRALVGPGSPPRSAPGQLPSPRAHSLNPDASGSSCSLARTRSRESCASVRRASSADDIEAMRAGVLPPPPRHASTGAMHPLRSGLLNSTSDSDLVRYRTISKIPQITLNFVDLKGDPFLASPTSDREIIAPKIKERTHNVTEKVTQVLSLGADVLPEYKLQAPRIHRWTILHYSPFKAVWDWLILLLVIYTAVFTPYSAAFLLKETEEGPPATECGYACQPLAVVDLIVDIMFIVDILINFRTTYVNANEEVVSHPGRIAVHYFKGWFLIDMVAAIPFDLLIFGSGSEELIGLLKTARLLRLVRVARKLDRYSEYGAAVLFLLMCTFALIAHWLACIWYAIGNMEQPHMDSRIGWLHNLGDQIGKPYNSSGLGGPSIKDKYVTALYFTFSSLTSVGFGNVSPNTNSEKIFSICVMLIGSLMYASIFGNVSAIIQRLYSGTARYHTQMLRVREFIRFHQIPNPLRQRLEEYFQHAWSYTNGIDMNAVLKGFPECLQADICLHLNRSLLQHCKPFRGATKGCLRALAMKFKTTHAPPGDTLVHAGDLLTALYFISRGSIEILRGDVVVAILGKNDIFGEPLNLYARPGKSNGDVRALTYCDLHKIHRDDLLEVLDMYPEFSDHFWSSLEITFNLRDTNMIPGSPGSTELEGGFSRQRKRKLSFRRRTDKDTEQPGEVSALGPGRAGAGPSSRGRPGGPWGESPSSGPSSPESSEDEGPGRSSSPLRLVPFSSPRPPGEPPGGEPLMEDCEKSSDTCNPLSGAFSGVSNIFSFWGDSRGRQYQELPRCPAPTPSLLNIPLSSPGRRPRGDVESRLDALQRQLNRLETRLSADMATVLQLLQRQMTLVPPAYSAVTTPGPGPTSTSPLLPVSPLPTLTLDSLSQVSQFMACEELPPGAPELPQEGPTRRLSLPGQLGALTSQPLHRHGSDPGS
Method in brief: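 Channel function was assessed by thallium flux. Cells seeded the previous day and kept at 37 C took up FluxOR II dye over 1 h in the dark at room temperature, then sat another 10 min before stimulation.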

[11] = molecular target: Cytochrome P450 3A4 (Homo sapiens) (UniProt P08684); assay: Cytochrome P450 Family 3 Subfamily A Member 4 (CYP3A4) small molecule antagonists: luciferase reporter qHTS assay (AID 1671201)
Sequence of Cytochrome P450 3A4 (Homo sapiens) (P08684 whole entry, looked up): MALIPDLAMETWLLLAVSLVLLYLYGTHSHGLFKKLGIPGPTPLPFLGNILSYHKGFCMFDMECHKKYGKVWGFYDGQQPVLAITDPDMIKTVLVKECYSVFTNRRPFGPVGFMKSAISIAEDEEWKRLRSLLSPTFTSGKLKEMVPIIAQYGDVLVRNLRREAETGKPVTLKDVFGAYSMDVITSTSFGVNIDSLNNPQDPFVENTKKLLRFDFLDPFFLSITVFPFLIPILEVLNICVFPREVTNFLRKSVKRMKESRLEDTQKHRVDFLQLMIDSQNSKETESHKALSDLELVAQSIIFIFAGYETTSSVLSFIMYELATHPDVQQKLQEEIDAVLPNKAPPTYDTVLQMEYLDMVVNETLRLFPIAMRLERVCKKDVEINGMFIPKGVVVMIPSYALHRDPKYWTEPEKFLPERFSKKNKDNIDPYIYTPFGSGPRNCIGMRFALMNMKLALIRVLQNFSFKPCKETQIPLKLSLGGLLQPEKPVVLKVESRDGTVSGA
Method in brief: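 Compounds in DMSO were pin-transferred onto CYP3A4 enzyme-substrate mix and held 10 min at room temperature. NADPH regenerating solution started the reaction for 1 h; luciferin detection reagent stopped it, and luminescence was read after 20 min.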

[12] = molecular target: Nuclear receptor subfamily 1 group I member 2 (Homo sapiens) (UniProt O75469); assay: Human pregnane X receptor (PXR) small molecule agonists, qHTS assay (AID 1346982); further: nearly all actives have a fitted effect of over 35% in size; further: potency means the concentration at half of the fitted maximal effect
Sequence of Nuclear receptor subfamily 1 group I member 2 (Homo sapiens) (O75469 whole entry, looked up): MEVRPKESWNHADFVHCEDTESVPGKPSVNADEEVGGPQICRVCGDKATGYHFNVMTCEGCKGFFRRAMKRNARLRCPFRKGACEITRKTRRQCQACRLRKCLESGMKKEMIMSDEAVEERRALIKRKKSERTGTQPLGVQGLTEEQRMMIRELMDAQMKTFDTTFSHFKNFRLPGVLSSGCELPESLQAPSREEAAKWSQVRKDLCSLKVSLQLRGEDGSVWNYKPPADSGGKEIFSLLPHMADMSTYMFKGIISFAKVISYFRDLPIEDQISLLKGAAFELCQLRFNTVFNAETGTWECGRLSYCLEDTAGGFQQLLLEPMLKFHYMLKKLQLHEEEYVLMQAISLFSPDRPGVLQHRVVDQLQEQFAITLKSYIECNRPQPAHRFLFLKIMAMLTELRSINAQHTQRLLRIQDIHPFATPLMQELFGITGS
Method in brief: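 Agonist mode qHTS: PXR-Luc HepG2 cells plated 5 hr before DMSO-dissolved compounds were pinned in, cultured 24 hr at 37 C, 5% CO2; ONE-Glo luminescence readout.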

[13] = Caspase-3/7 induction in CHO-K1 cells by small molecules, qHTS cell viability counter screen (AID 1346979); further: nearly all actives have a fitted effect of over 35% in size; further: potency means the concentration at half of the fitted maximal effect
Method in brief: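 Cells (CHO-K1, wild type) are plated at 1,500 per well and incubated 5hr. Test compounds in DMSO are then pinned in, followed by 16hr at 37C and 5% CO2. Viability is read by CellTiter-Fluor fluorescence after 1hr.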

[14] = molecular target: Nuclear receptor subfamily 1 group I member 2 (Homo sapiens) (UniProt O75469); assay: CYP3A4 induction through human pregnane X receptor (PXR) by small molecules, qHTS assay (AID 1346984); further: nearly all actives have a fitted effect of over 40% in size
Method in brief: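 Steps: seed DPX-2 cells, 5 hr at 37C; pin-transfer compounds; 24 hr at 37C; add Luciferin-IPA (3uM final), 3 hr at 37C; add One-Glo, 30 min RT; read luminescence.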

[15] = molecular target: Nuclear receptor subfamily 1 group I member 2 (Homo sapiens) (UniProt O75469); assay: Human pregnane X receptor (PXR) activation by small molecules, qHTS assay (AID 1346985); further: nearly all actives have a fitted effect of over 40% in size
Method in brief: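 DPX-2 cells (HepG2 co-transfected with a PXR response element and a CYP3A4-promoter luciferase construct) were seeded at 2,000 per well, rested 5 hr at 37C, then exposed to DMSO-dissolved compounds for 24 hr. Activation was read as luciferase luminescence.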
On the % scale 0 is the no-effect control and ±100 the full control effect.

CCCCCCOc1ccccc1C(N)=O
active: Potency [7] 17.4 µM | Potency [8] 8.71 µM | Potency [9] 13.8 µM
inactive: Potency [1] | Potency [2] | outcome [3] | Potency [4] | max activation [5] 6.49% | Potency [6] | Potency [10] | Potency [11]

CC(=O)OC(C)OC(=O)C(C)c1ccc(-c2ccccc2)c(F)c1 (stereo not drawn)
inactive: Potency [1] | Potency [2] | outcome [3] | Potency [4] | Potency [12] | Potency [10] | Potency [11]
active: Potency [7] 5.49 µM | Potency [8] 3.47 µM | Potency [9] 8.71 µM

CC(C)CC(=O)O
inactive: Potency [1] | Potency [13] | outcome [3] | Potency [4]

CC(=O)Nc1ccc(S(=O)(=O)Cl)cc1
inactive: Potency [1] | Potency [2] | Potency [13] | Potency [4] | Potency [6] | Potency [8] | Potency [9] | Potency [10] | Potency [11]

O=C1O[C@@H]2[C@@H](O)[C@H](O)O[C@@H]2[C@H]1O
inactive: Potency [1] | Potency [13] | outcome [3] | Potency [4] | Potency [12] | Potency [9] | Potency [10] | Potency [11]

CNS(=O)(=O)CCc1ccc2[nH]cc(C3CCN(C)CC3)c2c1
inactive: Potency [1] | Potency [2] | Potency [13] | Potency [4] | Potency [12] | Potency [7] | Potency [8] | Potency [9] | Potency [10] | Potency [11]

Cc1ccc(S(=O)(=O)O)c(C)c1
inactive: Potency [1] | Potency [2] | outcome [3] | Potency [4] | Potency [12] | Potency [6] | Potency [7] | Potency [8] | Potency [9] | Potency [10] | Potency [11]

O=S(=O)(O)c1cc(O)c2ccc(Nc3ccccc3)cc2c1
inactive: Potency [1] | Potency [2] | outcome [3] | Potency [12] | Potency [9] | Potency [10] | Potency [11]
active: Potency [7] 71 µM | Potency [8] 39.9 µM

CCCCCCCCSCC
inactive: Potency [1] | Potency [2] | Potency [13] | Potency [4] | Potency [12] | Potency [6] | Potency [7] | Potency [8] | Potency [10] | Potency [11]

O=C(OCC(O)CO)c1ccccc1Nc1ccnc2c(C(F)(F)F)cccc12 (stereo not drawn)
inactive: Potency [1] | Potency [2] | outcome [3] | Potency [4] | Potency [10]
active: Potency [12] 26.6 µM | Potency [6] 30.9 µM | Potency [7] 0.347 µM | Potency [8] 9.77 µM

CCOc1cc([N+](=O)[O-])c(OCC)cc1N1CCOCC1
inactive: Potency [1] | Potency [2] | Potency [7] | Potency [10] | Potency [11]
active: Potency [8] 7.96 µM | Potency [9] 1.78 µM

CCCCCOC(=O)CCC
inactive: Potency [1] | Potency [2] | Potency [13] | Potency [12] | Potency [6] | Potency [7] | Potency [8] | Potency [10] | Potency [11]

Cc1ccc2c(c1)OCC(=O)CO2
inactive: Potency [1] | Potency [2] | Potency [13] | Potency [12] | Potency [8] | Potency [10] | Potency [11]
active: Potency [6] 35.6 µM

O=C(NCCN1CCOCC1)c1ccc(Cl)cc1
inactive: Potency [1] | Potency [2] | Potency [13] | Potency [4] | max activation [5] 1.47% | Potency [14] | Potency [15] | Potency [8] | Potency [10] | Potency [11]
active: Potency [7] 34.7 µM

CCOC(=O)c1ccc(OC(=O)CCCCCN=C(N)N)cc1
inactive: Potency [1] | Potency [13] | outcome [3] | Potency [4] | Potency [12] | max activation [5] 0.318% | Potency [14] | Potency [15] | Potency [7] | Potency [8] | Potency [10] | Potency [11]

Cc1cccc(C)c1NC(=O)c1ccccc1C(=O)O
inactive: Potency [1] | Potency [2] | outcome [3] | Potency [4] | Potency [12] | max activation [5] -1.88% | Potency [14] | Potency [15] | Potency [7] | Potency [8] | Potency [9] | Potency [10] | Potency [11]

COC(=O)CCc1ccc(OCC(O)CNC(C)C)cc1 (stereo not drawn)
inactive: Potency [1] | Potency [13] | outcome [3] | Potency [4] | Potency [12] | Potency [7] | Potency [8] | Potency [10] | Potency [11]

COCCOCCOCCOCCO
inactive: Potency [1] | Potency [13] | outcome [3] | Potency [4] | Potency [12] | Potency [7] | Potency [8] | Potency [10] | Potency [11]

CC(C(=O)O)c1ccc2c(c1)CC(=O)c1ccccc1S2 (stereo not drawn)
inactive: Potency [1] | Potency [13] | outcome [3] | Potency [4] | Potency [12] | Potency [6] | Potency [7] | Potency [10] | Potency [11]

C=C(C)C(=O)OCC(C)(C)COC(=O)C(=C)C
inactive: Potency [1] | Potency [13] | outcome [3] | Potency [4] | Potency [12] | Potency [7] | Potency [8] | Potency [9] | Potency [10] | Potency [11]

Nc1ccc2cc(S(=O)(=O)O)cc(O)c2c1
active: Potency [1] 54.2 µM | Potency [13] 54.2 µM | Potency [4] 60.8 µM | Potency [12] 6.08 µM | Potency [7] 22.3 µM | Potency [8] 35.4 µM
inactive: Potency [2] | Potency [10] | Potency [11]

N[C@@H](CCC(=O)N[C@@H](CS)C(=O)NCC(=O)O)C(=O)O
inactive: activity change, negative = cytotoxicity [1] 1.19% [at 19 µM] | caspase activation [2] -1.46% [at 19 µM] | activity change, negative = cytotoxicity [13] 5.61% [at 19 µM] | activity change, negative = cytotoxicity [4] -0.0408% [at 19 µM] | max activation [5] 3.38% | activity change, negative = inhibition [10] 7.2% [at 15.8 µM]
